Experimental data published in paper PMC7862700, “An all-to-all approach to the identification of sequence-specific readers for epigenetic DNA modifications on cytosine”.

Key:
Assay in all cases: DAPPL (digital affinity profiling via proximity ligation, sequencing); 10 mM Tris-HCl pH 7.5, 50 mM NaCl, 1 mM DTT, 4% glycerol, room temperature, 30 min; GST-TFs on glutathione beads, 16-mer random dsDNA library, 0.1% formaldehyde crosslink after washing; high values mean tight binding
[1] = target: T1, FEV (Homo sapiens, UniProt Q99581 1-238); settings: protein: recombinant; tags: N-terminal GST; dsDNA, one strand shown
T1 sequence: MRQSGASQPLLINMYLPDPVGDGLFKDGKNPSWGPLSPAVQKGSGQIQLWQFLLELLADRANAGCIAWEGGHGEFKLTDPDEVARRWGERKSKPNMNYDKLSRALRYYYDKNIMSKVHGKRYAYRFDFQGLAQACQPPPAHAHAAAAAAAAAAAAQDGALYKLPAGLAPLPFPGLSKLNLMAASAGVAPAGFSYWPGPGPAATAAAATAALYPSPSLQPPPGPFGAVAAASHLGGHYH
Procedure, shortened: (§1)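 Pools of DNA-barcoded human transcription factors, expressed in yeast as GST fusions on glutathione beads and combined with a tag-only sample, were incubated with 200 nmole of a 16-mer random double-stranded DNA library. Incubation took 30 min at room temperature in Tris/NaCl/DTT/glycerol buffer and was followed by washing, 0.1% formaldehyde crosslinking, proximity ligation (BsaI/T4 ligase, 1 h, 37 °C), PCR amplification and sequencing on an Illumina NextSeq500. Binding signal is the ratio of a hexamer's read frequency for a factor to its frequency for the tag-only sample.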

[2] = target: ETV5 (Homo sapiens, UniProt P41161 1-510); settings: protein: recombinant; tags: N-terminal GST; dsDNA, one strand shown
Sequence of ETV5 (P41161 whole entry): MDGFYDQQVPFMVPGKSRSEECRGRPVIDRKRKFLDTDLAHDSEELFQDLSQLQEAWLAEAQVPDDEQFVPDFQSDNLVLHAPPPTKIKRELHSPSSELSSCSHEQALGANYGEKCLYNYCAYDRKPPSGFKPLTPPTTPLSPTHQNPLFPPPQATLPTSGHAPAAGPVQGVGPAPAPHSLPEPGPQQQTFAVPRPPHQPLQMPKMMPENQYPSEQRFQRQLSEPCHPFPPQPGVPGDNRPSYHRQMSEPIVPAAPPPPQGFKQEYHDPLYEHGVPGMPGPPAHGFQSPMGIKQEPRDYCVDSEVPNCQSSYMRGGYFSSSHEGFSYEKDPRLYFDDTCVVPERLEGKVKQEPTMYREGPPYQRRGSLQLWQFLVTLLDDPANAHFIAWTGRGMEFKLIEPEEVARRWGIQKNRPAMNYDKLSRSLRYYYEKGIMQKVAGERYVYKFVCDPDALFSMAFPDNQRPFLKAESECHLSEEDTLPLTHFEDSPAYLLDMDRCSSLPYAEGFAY
Procedure, shortened: as §1

[3] = target: HSF1 (Homo sapiens, UniProt Q00613 1-529); settings: protein: recombinant; tags: N-terminal GST; chain copies: 3; dsDNA, one strand shown
Sequence of HSF1 (Q00613 whole entry): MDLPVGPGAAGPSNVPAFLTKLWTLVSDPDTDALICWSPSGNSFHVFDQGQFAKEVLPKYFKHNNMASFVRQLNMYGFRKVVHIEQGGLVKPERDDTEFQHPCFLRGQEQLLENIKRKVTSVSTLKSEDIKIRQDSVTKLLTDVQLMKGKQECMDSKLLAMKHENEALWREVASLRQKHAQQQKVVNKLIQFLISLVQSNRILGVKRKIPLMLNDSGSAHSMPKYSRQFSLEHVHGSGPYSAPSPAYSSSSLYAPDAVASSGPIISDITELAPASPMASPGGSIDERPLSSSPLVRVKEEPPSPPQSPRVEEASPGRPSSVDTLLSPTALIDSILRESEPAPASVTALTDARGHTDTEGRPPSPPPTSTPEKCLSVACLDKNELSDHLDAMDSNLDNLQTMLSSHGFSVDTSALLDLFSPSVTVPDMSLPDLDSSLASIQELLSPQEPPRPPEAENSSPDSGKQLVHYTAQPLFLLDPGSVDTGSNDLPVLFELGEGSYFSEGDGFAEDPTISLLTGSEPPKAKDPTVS
Procedure, shortened: as §1

[4] = target: T2, SPIC (Homo sapiens, UniProt Q8N5J4 1-248); settings: protein: recombinant; tags: N-terminal GST; dsDNA, one strand shown
T2 sequence: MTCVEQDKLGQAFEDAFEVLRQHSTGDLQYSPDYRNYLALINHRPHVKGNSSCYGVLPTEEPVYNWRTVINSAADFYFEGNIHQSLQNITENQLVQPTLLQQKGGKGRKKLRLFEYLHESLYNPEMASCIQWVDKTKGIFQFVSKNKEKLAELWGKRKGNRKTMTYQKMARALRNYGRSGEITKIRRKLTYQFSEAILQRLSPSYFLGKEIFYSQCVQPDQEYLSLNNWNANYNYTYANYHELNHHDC
Procedure, shortened: as §1

[5] = target: ELF4 (Homo sapiens, UniProt Q99607 1-663); settings: protein: recombinant; tags: N-terminal GST; dsDNA, one strand shown
Sequence of ELF4 (Q99607 whole entry): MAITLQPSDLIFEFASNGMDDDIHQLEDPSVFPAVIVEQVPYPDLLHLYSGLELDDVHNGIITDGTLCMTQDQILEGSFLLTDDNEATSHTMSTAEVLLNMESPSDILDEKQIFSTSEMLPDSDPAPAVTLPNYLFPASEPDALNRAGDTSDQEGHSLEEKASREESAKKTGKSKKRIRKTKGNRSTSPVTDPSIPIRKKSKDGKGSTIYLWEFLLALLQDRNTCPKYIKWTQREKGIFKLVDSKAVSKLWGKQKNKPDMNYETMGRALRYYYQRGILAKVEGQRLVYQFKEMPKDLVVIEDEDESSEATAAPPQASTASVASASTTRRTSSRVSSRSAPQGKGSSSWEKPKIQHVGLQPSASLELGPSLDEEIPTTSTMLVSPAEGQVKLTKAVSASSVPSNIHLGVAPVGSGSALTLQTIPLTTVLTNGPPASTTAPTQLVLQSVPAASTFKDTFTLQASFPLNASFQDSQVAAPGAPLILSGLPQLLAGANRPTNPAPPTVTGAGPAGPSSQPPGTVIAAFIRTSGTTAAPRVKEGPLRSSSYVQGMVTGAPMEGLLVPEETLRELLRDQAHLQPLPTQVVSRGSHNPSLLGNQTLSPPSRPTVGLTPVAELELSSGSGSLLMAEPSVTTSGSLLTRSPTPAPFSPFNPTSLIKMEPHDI
Procedure, shortened: as §1

[6] = target: T3, ELK4 (Homo sapiens, UniProt P28324-2 1-405); settings: protein: recombinant; tags: N-terminal GST; dsDNA, one strand shown
T3 sequence: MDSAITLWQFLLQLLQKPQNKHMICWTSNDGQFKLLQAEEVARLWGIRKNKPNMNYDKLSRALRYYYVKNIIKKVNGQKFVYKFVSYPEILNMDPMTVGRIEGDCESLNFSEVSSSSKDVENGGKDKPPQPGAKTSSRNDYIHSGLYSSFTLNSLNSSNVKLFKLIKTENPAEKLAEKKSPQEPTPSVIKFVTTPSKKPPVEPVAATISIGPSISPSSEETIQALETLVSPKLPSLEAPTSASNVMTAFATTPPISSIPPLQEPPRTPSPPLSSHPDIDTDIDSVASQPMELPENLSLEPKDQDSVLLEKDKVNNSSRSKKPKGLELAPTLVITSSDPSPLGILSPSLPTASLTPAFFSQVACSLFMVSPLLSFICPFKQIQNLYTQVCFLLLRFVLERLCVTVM
Procedure, shortened: as §1

[7] = target: T4, ETV2 (Homo sapiens, UniProt O00321 1-342); settings: protein: recombinant; tags: N-terminal GST; dsDNA, one strand shown
T4 sequence: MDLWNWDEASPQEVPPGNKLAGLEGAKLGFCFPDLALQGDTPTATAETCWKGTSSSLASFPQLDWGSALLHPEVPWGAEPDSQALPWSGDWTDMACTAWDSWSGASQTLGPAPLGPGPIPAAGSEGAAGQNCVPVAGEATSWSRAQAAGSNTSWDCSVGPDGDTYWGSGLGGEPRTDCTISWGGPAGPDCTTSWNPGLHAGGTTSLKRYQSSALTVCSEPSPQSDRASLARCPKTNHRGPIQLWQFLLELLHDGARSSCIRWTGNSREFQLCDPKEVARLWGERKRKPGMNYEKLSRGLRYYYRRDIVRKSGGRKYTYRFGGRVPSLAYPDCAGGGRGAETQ
Procedure, shortened: as §1

[8] = target: T5, ELF3 (Homo sapiens, UniProt P78545 1-371); settings: protein: recombinant; tags: N-terminal GST; dsDNA, one strand shown
T5 sequence: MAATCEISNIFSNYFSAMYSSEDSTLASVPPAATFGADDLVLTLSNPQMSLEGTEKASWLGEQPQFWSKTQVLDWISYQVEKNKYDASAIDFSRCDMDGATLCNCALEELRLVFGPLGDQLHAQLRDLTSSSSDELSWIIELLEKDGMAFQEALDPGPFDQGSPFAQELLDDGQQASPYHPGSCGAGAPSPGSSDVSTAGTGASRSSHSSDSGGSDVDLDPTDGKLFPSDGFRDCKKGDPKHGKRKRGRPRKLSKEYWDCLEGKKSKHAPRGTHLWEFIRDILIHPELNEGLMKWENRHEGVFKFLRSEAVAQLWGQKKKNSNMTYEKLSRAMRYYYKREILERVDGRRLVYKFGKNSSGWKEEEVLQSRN
Procedure, shortened: as §1

[9] = target: CRX (Homo sapiens, UniProt O43186 1-299); settings: protein: recombinant; tags: N-terminal GST; dsDNA, one strand shown
Sequence of CRX (O43186 whole entry): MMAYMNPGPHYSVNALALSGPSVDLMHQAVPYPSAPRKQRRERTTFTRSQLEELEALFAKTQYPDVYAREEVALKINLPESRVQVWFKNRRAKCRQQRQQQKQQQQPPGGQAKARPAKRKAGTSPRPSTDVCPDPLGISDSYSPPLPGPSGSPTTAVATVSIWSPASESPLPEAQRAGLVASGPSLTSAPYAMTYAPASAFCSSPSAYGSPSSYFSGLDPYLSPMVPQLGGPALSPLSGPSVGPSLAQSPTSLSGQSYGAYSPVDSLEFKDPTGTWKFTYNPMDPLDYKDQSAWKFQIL
Procedure, shortened: as §1

[10] = target: ETV1 (Homo sapiens, UniProt P50549 1-477); settings: protein: recombinant; tags: N-terminal GST; dsDNA, one strand shown
Sequence of ETV1 (P50549 whole entry): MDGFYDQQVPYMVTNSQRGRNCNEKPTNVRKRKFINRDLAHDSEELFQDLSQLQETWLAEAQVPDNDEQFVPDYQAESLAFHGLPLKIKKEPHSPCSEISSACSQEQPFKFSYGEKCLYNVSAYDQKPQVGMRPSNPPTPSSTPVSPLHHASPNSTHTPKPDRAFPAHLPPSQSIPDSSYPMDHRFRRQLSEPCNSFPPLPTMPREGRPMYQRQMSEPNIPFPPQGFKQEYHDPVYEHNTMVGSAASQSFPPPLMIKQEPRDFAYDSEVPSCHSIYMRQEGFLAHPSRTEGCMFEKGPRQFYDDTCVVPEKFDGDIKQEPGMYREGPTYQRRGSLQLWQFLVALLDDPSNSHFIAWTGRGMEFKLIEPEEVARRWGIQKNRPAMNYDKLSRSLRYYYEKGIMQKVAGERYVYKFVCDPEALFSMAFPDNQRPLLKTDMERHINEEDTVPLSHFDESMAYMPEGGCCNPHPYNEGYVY
Procedure, shortened: as §1

[11] = target: T6, ERF (Homo sapiens, UniProt P50548 1-548); settings: protein: recombinant; tags: N-terminal GST; dsDNA, one strand shown
T6 sequence: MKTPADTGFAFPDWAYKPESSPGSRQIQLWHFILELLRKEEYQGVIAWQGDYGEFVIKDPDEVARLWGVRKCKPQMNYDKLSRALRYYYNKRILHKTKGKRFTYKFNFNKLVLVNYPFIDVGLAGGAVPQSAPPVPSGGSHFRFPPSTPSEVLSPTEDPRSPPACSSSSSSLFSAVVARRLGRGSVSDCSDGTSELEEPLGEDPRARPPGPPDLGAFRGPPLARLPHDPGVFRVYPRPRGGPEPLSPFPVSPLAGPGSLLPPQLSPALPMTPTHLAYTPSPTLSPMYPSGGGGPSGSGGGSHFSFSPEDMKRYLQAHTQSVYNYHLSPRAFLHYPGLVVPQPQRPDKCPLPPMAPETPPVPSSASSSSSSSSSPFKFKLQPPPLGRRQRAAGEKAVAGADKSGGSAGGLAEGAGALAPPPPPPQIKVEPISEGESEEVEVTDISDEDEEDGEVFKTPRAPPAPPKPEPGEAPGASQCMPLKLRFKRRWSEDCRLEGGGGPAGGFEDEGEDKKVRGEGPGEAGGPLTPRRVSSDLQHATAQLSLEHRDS
Procedure, shortened: as §1

[12] = target: T7, ETV3L (Homo sapiens, UniProt Q6ZN32 1-361); settings: protein: recombinant; tags: N-terminal GST; dsDNA, one strand shown
T7 sequence: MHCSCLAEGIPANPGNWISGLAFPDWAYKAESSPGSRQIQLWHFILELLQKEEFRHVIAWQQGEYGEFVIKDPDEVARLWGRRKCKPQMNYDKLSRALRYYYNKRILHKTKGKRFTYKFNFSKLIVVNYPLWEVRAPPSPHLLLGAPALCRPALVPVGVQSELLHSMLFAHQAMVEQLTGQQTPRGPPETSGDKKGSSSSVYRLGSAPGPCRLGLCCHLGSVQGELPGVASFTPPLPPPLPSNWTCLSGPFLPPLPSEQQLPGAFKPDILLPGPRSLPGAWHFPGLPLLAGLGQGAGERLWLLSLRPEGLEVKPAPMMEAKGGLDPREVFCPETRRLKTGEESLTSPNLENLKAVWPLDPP
Procedure, shortened: as §1

[13] = target: T8, ETS2 (Homo sapiens, UniProt P15036 1-469); settings: protein: recombinant; tags: N-terminal GST; dsDNA, one strand shown
T8 sequence: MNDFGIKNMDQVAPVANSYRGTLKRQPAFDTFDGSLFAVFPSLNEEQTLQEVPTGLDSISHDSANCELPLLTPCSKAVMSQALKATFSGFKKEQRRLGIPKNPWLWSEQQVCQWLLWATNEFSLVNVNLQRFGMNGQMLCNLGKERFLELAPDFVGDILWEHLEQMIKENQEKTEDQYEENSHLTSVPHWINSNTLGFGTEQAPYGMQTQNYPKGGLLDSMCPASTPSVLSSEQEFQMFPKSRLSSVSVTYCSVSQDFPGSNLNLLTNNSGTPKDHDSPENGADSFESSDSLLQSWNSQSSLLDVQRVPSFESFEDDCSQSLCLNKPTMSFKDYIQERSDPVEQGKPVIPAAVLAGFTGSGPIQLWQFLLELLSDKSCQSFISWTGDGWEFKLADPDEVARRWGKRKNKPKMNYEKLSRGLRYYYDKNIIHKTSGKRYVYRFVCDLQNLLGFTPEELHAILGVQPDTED
Procedure, shortened: as §1

[14] = target: T9, SPDEF (Homo sapiens, UniProt O95238 1-335); settings: protein: recombinant; tags: N-terminal GST; dsDNA, one strand shown
T9 sequence: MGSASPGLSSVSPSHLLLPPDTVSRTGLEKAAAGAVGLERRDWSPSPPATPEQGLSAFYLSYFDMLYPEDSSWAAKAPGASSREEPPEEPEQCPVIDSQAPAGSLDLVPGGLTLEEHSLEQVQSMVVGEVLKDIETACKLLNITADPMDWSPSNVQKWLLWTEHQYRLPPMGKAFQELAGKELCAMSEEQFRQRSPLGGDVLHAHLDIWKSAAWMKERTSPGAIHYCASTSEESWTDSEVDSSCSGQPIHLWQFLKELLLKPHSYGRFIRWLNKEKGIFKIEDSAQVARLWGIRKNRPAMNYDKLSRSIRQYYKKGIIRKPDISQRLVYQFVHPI
Procedure, shortened: as §1

[15] = target: T10, ETV7 (Homo sapiens, UniProt Q9Y603 1-341); settings: protein: recombinant; tags: N-terminal GST; dsDNA, one strand shown
T10 sequence: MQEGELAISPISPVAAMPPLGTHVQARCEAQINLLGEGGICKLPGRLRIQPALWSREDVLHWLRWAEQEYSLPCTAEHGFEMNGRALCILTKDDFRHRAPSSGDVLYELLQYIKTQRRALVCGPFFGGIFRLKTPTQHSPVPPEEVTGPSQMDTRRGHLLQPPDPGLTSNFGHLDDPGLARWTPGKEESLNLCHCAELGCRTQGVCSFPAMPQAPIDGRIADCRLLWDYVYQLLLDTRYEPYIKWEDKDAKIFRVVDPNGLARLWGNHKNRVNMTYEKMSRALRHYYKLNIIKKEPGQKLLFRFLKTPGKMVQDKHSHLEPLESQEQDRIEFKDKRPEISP
Procedure, shortened: as §1

[16] = target: T11, ELF5 (Homo sapiens, UniProt Q9UKW6-2 1-255); settings: protein: recombinant; tags: N-terminal GST; dsDNA, one strand shown
T11 sequence: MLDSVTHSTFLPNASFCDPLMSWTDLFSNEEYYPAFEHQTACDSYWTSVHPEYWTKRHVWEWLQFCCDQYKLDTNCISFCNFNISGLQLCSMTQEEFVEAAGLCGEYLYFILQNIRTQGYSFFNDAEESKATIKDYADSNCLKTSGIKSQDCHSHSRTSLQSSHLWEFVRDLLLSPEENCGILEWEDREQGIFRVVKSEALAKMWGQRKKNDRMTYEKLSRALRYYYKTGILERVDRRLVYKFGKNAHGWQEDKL
Procedure, shortened: as §1

[17] = target: T12, ETV3 (Homo sapiens, UniProt P41162-2 1-143); settings: protein: recombinant; tags: N-terminal GST; dsDNA, one strand shown
T12 sequence: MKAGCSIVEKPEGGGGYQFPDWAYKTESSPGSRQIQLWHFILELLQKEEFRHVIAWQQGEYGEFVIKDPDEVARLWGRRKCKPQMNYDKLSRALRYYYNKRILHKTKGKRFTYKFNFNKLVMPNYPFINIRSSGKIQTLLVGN
Procedure, shortened: as §1

[18] = target: ETV6 (Homo sapiens, UniProt P41212 1-452); settings: protein: recombinant; tags: N-terminal GST; dsDNA, one strand shown
Sequence of ETV6 (P41212 whole entry): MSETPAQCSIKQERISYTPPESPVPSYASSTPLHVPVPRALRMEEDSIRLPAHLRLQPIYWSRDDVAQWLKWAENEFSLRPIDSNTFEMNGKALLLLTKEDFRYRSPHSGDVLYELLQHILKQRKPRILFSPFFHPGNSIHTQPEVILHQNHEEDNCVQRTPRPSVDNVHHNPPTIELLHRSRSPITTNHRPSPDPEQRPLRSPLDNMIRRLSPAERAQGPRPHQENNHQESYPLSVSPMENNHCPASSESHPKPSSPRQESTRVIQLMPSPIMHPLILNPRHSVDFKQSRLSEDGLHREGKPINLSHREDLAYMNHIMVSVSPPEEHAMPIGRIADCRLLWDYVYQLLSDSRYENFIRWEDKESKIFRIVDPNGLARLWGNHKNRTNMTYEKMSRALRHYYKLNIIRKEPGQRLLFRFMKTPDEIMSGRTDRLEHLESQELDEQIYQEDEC
Procedure, shortened: as §1

## TATTGA
[1]
  binding signal: 1.1 fold enrichment (6-mer frequency, TF over GST control)
[2]
  binding signal: 1.1 fold enrichment (6-mer frequency, TF over GST control)
[3]
  binding signal: 1.14 fold enrichment (6-mer frequency, TF over GST control)
[4]
  binding signal: 1.2 fold enrichment (6-mer frequency, TF over GST control)
[5]
  binding signal: 1.17 fold enrichment (6-mer frequency, TF over GST control)
[6]
  binding signal: 1.17 fold enrichment (6-mer frequency, TF over GST control)
[7]
  binding signal: 1.14 fold enrichment (6-mer frequency, TF over GST control)
[8]
  binding signal: 1.19 fold enrichment (6-mer frequency, TF over GST control)
[9]
  binding signal: 1.29 fold enrichment (6-mer frequency, TF over GST control)
[10]
  binding signal: 1.16 fold enrichment (6-mer frequency, TF over GST control)
[11]
  binding signal: 1.12 fold enrichment (6-mer frequency, TF over GST control)
[12]
  binding signal: 1.22 fold enrichment (6-mer frequency, TF over GST control)
[13]
  binding signal: 1.12 fold enrichment (6-mer frequency, TF over GST control)
[14]
  binding signal: 1.17 fold enrichment (6-mer frequency, TF over GST control)
[15]
  binding signal: 1.14 fold enrichment (6-mer frequency, TF over GST control)
[16]
  binding signal: 1.11 fold enrichment (6-mer frequency, TF over GST control)
[17]
  binding signal: 1.19 fold enrichment (6-mer frequency, TF over GST control)
[18]
  binding signal: 1.16 fold enrichment (6-mer frequency, TF over GST control)
